Results with a measured potency or affinity are listed apart.
Legend:
Staphylococcus aureus = conditions: Concentration 32 ug.mL-1; ASSAY_TEST Inhibition of Bacterial Growth; detection method Absorption (OD600); MEDIA CAMHB; plate type 384well; NBS; CORNING #3640; time 18 hr
Escherichia coli = conditions: Concentration 32 ug.mL-1; ASSAY_TEST Inhibition of Bacterial Growth; detection method Absorption (OD600); MEDIA CAMHB; plate type 384well; NBS; CORNING #3640; time 18 hr

Structure (SMILES)	Inhibition (Staphylococcus aureus) [%]	Inhibition (Escherichia coli) [%]
CC(NC(=O)c1ncc([N+](=O)[O-])n1C)c1ccc(F)cc1 (stereo not given)	34.68	2.11
Cn1c([N+](=O)[O-])cnc1C(=O)N1CCCC1	47.23	5.01
Cn1c([N+](=O)[O-])cnc1C(=O)N1CCOCC1	46.51	8.52
Cn1c([N+](=O)[O-])cnc1C(=O)NCc1ccc(OC(F)(F)F)cc1	35.57	3.65
Cn1c([N+](=O)[O-])cnc1C(=O)NCc1ccc(F)cc1	28.26	3.69
CN(C)C(=O)c1ncc([N+](=O)[O-])n1C	42.28	6.99
Cn1c([N+](=O)[O-])cnc1C(=O)NCc1cccc(OC(F)(F)F)c1	39.06	5.07
Cn1c([N+](=O)[O-])cnc1C(=O)NCc1ccccn1.O=C(O)C(F)(F)F	45.26	-0.31
Cc1ccc(CCNC(=O)c2ncc([N+](=O)[O-])n2C)cc1	48.13	11.97
Cn1c([N+](=O)[O-])cnc1C(=O)NC1CC1	-13.42	-3.03

Source: ChEMBL document CHEMBL4513134, “CO-ADD screening of University of Queensland (Australia) compounds” (2021)
